# PubChem BioAssay
# Calls of active or inactive are those of the source.
# Tests used:
# [1] = tested on: PRMT1 (protein arginine N-methyltransferase 1); experiment: PRMT1 binders on small-molecule microarrays, primary screen, biochemical, small-molecule microarray, 635 nm fluorescence (AID 1088); details: small-molecule microarray binding, higher = more signal;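 further: binding of Prmt1 protein to compounds spotted on small-molecule microarray slides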
# [2] = yeast growth modulation, basal conditions, primary screen, YJM789 clinical isolate, OD600, 24 h (AID 1089);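 further: growth of clinical yeast isolate S. cerevisiae YJM 789 seeded 1000 cells per well; test concentration not given here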; details: S. cerevisiae YJM789 growth, higher = more signal, called active from +8 up or from −8 down
# [3] = fission yeast growth modulation, primary screen, strain 972, OD600, 24 h, no modulator (AID 1090);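 further: basal condition with compound alone and no growth modifier present; test concentration not given here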; details: S. pombe 972 growth, higher = more signal, called active from +8 up or from −8 down
# [4] = S. cerevisiae growth modulation with rapamycin, primary screen, strain BY4716, OD600, 96 h (AID 1091); details: higher = more signal, called active from +8 up or from −8 down; further: test concentration not given here
# [5] = biological target: Torsin-1A-interacting protein 2 (Homo sapiens) (UniProt Q8NFQ8); experiment: LULL1 binders on small-molecule microarray, primary screen, cell lysate, human LULL1 lysate, 635/667 nm fluorescence (AID 1092); details: hLULL1 lysate binding, 635 nm fluorescence, higher = more signal;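 further: probe is lysate of COS7 cells overexpressing human LULL1; score merges per-feature 667 nm fluorescence with signal-to-noise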
# Chain of Torsin-1A-interacting protein 2 (Homo sapiens) (Q8NFQ8 whole entry, looked up): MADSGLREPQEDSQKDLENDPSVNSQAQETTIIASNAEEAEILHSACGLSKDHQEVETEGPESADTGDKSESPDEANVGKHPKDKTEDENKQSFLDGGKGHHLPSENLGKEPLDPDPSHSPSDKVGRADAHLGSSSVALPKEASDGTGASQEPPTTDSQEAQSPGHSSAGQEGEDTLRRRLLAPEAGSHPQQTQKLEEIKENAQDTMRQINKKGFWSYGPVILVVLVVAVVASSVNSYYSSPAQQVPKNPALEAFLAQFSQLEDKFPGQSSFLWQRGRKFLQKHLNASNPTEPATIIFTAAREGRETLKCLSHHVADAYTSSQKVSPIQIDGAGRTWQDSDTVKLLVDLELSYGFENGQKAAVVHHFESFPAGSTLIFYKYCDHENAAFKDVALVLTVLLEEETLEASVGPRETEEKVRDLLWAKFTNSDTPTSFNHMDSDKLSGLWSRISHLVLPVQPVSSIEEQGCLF
# [6] = E. coli growth modulation, two-sided OD650, primary screen, E. coli filamentation project, strain DRC41, 24 h (AID 1093); details: OD650, 24 h, higher = more signal, called active from +8 up or from −8 down;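 further: MC1000 strain lacking acrAB efflux and sulA so SOS filamentation is blocked; test concentration not given here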
# [7] = small-molecule microarray binders of probe aLefty2, primary screen, biochemical, biotinylated probe, 635/667 nm fluorescence (AID 1094); details: higher = more signal;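 further: score merges spot fluorescence near 667 nm with spot signal-to-noise ratio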
# [8] = tested on: Noggin (protein binding on small-molecule microarray); experiment: Noggin binders on small-molecule microarray, primary screen, biochemical, 635/667 nm fluorescence (AID 1095); details: 635 nm fluorescence, higher = more signal;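 further: score merges 667 nm feature fluorescence with signal to noise over triplicate slides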
# [9] = biological target: Neurogenic locus notch homolog protein 3 (Homo sapiens) (UniProt Q9UM47); experiment: NOTCH3 binders on small-molecule microarray, primary screen, biochemical, 635/667 nm fluorescence (AID 1096); details: NOTCH3 binding, 635 nm fluorescence, higher = more signal
# Chain of Neurogenic locus notch homolog protein 3 (Homo sapiens) (Q9UM47 whole entry, looked up): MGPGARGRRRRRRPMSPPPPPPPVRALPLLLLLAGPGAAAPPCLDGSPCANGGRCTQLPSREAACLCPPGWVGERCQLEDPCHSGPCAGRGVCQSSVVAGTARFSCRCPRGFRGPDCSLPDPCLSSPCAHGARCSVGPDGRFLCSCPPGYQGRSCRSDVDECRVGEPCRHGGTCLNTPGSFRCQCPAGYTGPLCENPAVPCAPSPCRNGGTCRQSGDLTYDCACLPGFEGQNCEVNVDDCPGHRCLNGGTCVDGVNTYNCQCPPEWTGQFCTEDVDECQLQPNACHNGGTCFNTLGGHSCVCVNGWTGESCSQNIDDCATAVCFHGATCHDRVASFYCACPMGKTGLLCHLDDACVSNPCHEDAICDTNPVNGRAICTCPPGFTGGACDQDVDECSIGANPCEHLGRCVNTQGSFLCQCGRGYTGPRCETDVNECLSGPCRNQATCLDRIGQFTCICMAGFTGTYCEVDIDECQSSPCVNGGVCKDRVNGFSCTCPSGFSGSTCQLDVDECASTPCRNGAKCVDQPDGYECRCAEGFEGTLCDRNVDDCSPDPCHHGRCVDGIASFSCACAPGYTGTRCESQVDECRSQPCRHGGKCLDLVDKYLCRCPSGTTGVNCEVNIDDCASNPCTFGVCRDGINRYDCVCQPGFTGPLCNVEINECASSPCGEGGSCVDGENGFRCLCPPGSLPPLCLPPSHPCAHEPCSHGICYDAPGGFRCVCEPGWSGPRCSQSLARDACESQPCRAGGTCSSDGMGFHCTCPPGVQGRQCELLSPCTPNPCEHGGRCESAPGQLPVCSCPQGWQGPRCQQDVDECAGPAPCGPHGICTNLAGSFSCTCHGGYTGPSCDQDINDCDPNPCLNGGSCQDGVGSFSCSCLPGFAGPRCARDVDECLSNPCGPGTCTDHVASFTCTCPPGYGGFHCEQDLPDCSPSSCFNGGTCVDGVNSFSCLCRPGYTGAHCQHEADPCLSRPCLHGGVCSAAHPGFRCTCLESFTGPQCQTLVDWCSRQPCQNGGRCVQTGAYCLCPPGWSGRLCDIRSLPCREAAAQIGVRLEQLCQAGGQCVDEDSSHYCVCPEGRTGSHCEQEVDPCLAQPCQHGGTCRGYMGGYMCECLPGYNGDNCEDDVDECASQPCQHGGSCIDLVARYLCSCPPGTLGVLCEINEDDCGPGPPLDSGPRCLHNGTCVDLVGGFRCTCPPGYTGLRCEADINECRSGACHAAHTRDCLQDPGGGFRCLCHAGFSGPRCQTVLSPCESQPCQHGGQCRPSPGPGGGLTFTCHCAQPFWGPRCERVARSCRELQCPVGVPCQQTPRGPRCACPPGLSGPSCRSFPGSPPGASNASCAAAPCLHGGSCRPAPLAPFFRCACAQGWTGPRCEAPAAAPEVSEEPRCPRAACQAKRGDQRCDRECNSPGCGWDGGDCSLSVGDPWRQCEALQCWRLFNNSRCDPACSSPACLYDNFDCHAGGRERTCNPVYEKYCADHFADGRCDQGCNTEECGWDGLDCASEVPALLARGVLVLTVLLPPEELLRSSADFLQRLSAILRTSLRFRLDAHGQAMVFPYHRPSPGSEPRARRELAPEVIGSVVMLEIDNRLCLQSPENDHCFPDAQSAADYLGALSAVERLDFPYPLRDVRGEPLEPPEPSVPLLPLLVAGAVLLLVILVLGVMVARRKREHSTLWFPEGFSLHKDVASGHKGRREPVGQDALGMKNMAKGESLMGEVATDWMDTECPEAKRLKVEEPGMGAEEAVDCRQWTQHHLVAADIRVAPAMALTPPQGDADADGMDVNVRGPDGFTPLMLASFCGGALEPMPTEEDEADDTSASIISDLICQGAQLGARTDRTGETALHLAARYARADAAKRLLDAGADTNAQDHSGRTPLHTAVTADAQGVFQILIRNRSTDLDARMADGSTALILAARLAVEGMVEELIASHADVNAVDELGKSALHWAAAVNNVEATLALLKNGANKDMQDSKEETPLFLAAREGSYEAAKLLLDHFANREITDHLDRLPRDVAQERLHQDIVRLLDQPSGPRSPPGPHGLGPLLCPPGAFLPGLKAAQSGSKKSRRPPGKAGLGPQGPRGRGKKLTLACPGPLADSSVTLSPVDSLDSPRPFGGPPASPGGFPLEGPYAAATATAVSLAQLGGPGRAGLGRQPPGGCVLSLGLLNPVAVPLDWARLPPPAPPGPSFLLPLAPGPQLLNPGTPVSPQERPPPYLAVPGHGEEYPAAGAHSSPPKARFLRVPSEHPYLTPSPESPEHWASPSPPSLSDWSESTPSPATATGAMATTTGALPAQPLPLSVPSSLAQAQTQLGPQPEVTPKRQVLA
# [10] = small-molecule microarray binders of probe aEGFR, primary screen, biochemical, biotinylated probe, 635/667 nm fluorescence (AID 1097); details: higher = more signal;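 further: probe is a biotinylated anti-EGFR antibody binding compounds printed on slides; score combines fluorescence near 667 nm and signal to noise of each spot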
# [11] = tested on: Plasmodium falciparum Sir2 (PF13_0152, Sir2A); experiment: pfSir2 binders on small-molecule microarrays, primary screen, biochemical, small-molecule microarray, 635 nm fluorescence (AID 1098); details: small-molecule microarray binding, fluorescence 635 nm; higher = more signal;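 further: score merges spot fluorescence intensity with its signal-to-noise ratio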
# [12] = small-molecule microarray binders of probe aDKK1, primary screen, biochemical, biotinylated probe, 635/667 nm fluorescence (AID 1099); details: higher = more signal;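 further: score merges 667nm spot fluorescence with signal to noise across triplicate slides; reference of the scale not given here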
# [13] = small-molecule microarray binders of probe aCHRDL2, primary screen, biochemical, biotinylated probe, 635/667 nm fluorescence (AID 1100); details: higher = more signal
# [14] = splicing luciferase reporter signal modulators, primary screen, spliceosome inhibition project, cell-based, HEK293, splice +/- reporter (AID 1101); details: luminescence, 24 h, higher = more signal, called active from +8 up or from −8 down;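 further: HEK293 cells carrying a splicing-competent luciferase reporter gene; test concentration not given here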
# [15] = biological target: Fibroblast growth factor 10 (Homo sapiens) (UniProt O15520); experiment: FGF10 binders on small-molecule microarrays, primary screen, biochemical, small-molecule microarray, 635 nm fluorescence (AID 1102); details: FGF10 binding, fluorescence 635 nm, higher = more signal
# Chain of Fibroblast growth factor 10 (Homo sapiens) (O15520 whole entry, looked up): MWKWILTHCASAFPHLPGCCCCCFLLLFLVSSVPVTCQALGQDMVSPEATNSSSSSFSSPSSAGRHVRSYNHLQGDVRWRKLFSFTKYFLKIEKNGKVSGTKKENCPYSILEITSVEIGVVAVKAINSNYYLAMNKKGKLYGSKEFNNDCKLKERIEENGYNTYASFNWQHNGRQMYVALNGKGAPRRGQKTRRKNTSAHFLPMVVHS
# [16] = tested on: glycogen synthase kinase-3 (GSK3A per assay name; protocol says GSK3B); experiment: GSK3 binders on small-molecule microarrays, primary screen, biochemical, small-molecule microarray, 635 nm fluorescence, GSK3A (AID 1103); details: small-molecule microarray binding, fluorescence 635 nm; higher = more signal; further: the record names both GSK3A and GSK3B
# [17] = biological target: Epidermal growth factor receptor (Homo sapiens) (UniProt P00533); experiment: EGFR binders on small-molecule microarrays, primary screen, biochemical, small-molecule microarray, 635 nm fluorescence (AID 1104); details: EGFR binding, higher = more signal;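 further: score merges 667 nm emission intensity with spot signal to noise over triplicate slides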
# Chain of Epidermal growth factor receptor (Homo sapiens) (P00533 whole entry, looked up): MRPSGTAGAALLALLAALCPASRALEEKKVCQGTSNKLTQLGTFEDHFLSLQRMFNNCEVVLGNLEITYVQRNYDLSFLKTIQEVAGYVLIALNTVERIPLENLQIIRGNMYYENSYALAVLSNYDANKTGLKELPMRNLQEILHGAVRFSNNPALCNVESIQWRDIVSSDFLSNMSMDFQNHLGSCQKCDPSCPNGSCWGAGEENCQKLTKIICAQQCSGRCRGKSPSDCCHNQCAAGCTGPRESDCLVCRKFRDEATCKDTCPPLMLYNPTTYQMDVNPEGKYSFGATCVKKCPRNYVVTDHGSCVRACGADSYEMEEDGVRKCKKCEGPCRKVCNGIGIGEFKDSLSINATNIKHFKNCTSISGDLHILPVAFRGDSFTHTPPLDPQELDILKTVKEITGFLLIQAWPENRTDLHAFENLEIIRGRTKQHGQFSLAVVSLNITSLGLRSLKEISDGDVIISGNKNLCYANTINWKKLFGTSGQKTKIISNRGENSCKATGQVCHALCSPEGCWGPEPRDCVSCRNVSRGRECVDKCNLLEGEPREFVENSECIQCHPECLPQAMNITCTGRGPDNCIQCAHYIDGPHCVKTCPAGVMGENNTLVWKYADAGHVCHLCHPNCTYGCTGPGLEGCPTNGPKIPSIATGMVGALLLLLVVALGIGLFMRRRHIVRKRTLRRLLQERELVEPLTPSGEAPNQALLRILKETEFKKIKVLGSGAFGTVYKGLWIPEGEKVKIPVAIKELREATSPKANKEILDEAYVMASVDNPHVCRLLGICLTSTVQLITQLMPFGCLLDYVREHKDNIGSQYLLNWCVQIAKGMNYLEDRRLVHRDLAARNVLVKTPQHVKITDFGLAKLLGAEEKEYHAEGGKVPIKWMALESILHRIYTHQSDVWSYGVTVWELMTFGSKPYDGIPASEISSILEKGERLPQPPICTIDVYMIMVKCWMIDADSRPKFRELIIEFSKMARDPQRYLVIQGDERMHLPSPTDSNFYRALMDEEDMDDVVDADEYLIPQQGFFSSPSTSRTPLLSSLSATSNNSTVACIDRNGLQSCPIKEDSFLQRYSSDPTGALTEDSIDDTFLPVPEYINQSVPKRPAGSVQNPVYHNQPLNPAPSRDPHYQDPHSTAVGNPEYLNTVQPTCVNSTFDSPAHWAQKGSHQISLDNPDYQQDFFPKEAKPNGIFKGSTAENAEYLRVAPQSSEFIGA
# [18] = biological target: Follistatin-related protein 3 (Homo sapiens) (UniProt O95633); experiment: FSTL3 binders on small-molecule microarrays, primary screen, biochemical, small-molecule microarray, 635 nm fluorescence (AID 1105); details: FSTL3 binding, higher = more signal;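 further: score merges emission near 667 nm and signal to noise per printed spot across three slides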
# Chain of Follistatin-related protein 3 (Homo sapiens) (O95633 whole entry, looked up): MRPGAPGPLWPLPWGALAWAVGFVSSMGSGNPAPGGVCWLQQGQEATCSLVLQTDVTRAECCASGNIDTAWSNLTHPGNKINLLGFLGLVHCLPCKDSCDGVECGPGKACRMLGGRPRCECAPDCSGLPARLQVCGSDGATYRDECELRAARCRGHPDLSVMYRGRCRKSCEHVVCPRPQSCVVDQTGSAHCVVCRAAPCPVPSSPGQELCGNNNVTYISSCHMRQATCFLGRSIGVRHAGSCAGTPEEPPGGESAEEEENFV
# [19] = biological target: Dickkopf-related protein 1 (Homo sapiens) (UniProt O94907); experiment: DKK1 binders on small-molecule microarrays, primary screen, biochemical, small-molecule microarray, 635 nm fluorescence scan (AID 1106); details: DKK1 binding, higher = more signal;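 further: score merges emission near 667 nm with signal to noise over three replicate slides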
# Chain of Dickkopf-related protein 1 (Homo sapiens) (O94907 whole entry, looked up): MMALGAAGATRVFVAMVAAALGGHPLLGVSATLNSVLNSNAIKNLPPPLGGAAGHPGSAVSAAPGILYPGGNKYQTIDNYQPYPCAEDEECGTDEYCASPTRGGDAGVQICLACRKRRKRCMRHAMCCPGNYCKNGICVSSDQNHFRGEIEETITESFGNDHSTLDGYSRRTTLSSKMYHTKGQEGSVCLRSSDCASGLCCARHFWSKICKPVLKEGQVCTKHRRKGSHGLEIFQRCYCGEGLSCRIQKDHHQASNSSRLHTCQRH
# [20] = tested on: Inhibin beta A chain (activin A); experiment: INHBA (activin A) binders on microarrays, primary screen, biochemical, small-molecule microarray, 635 nm fluorescence scan (AID 1107); details: small-molecule microarray binding, higher = more signal;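 further: mouse activin A protein probed at 4.33 µg/mL on printed slides; score merges bound-protein fluorescence near 667 nm with spot signal-to-noise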
Structure (SMILES),composite z-score [1],z-score [2],z-score [3],z-score [4],composite z-score [5],z-score [6],composite z-score [7],composite z-score [8],composite z-score [9],composite z-score [10],composite z-score [11],composite z-score [12],composite z-score [13],z-score [14],composite z-score [15],composite z-score [16],composite z-score [17],composite z-score [18],composite z-score [19],composite z-score [20]
O=C1C2C=CC(C(O)c3c(F)cccc3Cl)N(Nc3ccccc3)C2C(=O)N1c1ccccc1 (stereo not given),1.56,0.269 (inactive),0.211 (inactive),0.395 (inactive),3.43,0.063 (inactive),0.0313,0.461,1.04,-0.0251,0.741,0.532,0.256,-0.00944 (inactive),0.581,1.3,0.271,1.34,0.236,0.672
CCc1oc(CC[C@@H](CO)NC(=O)NCCn2cc(C3(O)CCCCC3)nn2)c(C(=O)OC)c1C(=O)OC,1.32,0.458 (inactive),-0.173 (inactive),-0.874 (inactive),0.775,-1.2 (inactive),-0.0615,1.39,0.939,0.0473,0.832,-0.0378,-0.402,-0.0596 (inactive),1.13,0.972,0.717,1.33,0.887,0.289
COc1cc(OC)c(C(O)C2C=CC3C(=O)NC(=O)C3N2Nc2ccc(Cl)cc2Cl)cc1Br (stereo not given),0.743,-18.8 (active),0.109 (inactive),-0.55 (inactive),3.34,-1.99 (inactive),0.277,-0.48,0.541,0.0009,1.38,2.08,1.16,2.41 (inactive),0.0245,0.0735,-0.142,0.498,-0.985,0.312
CC(C)[C@@H](CO)NC(=O)[C@H]1[C@@H](c2ccccc2)N(c2ccccc2)O[C@@H]1C,-0.159,-0.0247 (inactive),-0.207 (inactive),0.072 (inactive),1.02,1.08 (inactive),-0.193,0.171,-0.271,-0.177,0.008,-0.343,-0.343,-0.18 (inactive),-0.123,-0.418,-0.0881,-0.218,0.227,0.197
[N-]=[N+]=Nc1ccccc1C[C@]1(C(=O)NCC(O)CO)N=C(c2ccc(OCCCO)cc2)O[C@H]1c1ccccc1N=[N+]=[N-] (stereo not given in full),-0.918,0.637 (inactive),-0.824 (inactive),0.0558 (inactive),2.98,0.774 (inactive),0.334,-0.609,0.203,0.383,0.535,0.963,0.704,-1.19 (inactive),-0.255,-0.517,-0.363,-0.736,-1.12,1.01
COC(=O)c1c(CC[C@@H](CO)NC(=O)N[C@H](Cn2cc(Cc3ccccc3)nn2)C(C)C)oc(C(C)=O)c1C(=O)OC,1.08,-0.178 (inactive),-0.787 (inactive),0.158 (inactive),1.08,0.918 (inactive),-0.166,0.493,0.39,-0.145,0.751,-0.195,-0.457,-0.781 (inactive),1.16,0.544,-0.172,0.678,0.857,0.509
[N-]=[N+]=NCc1ccccc1C[C@]1(C(=O)O)N=C(c2ccc(OCCCO)cc2)O[C@H]1c1ccccc1N=[N+]=[N-],1.56,0.869 (inactive),-0.742 (inactive),0.924 (inactive),3.21,0.644 (inactive),-0.128,0.435,1.14,0.012,1.17,0.621,0.435,-3.66 (inactive),1.12,1.16,0.386,0.737,0.0572,0.303
O=C1OCC=C[C@H]2OC34C=CCN(c5ccc6ccccc6c5)C(=O)[C@H]3N(CCCCCCO)C(=O)[C@@H]4[C@@H]12 (stereo not given in full),-0.518,-0.966 (inactive),-0.715 (inactive),-0.806 (inactive),2.62,-0.133 (inactive),-0.0493,-1.33,-0.435,-0.256,1.66,-0.117,0.817,-0.076 (inactive),-0.821,-1.12,-1.79,-1.69,-0.854,0.0633
COc1cc(CO)cc(I)c1O[C@H]1C=C(C(=O)NCCO)C[C@@H](N(CCN2CCOCC2)C(=O)C2CCOC2)[C@@H]1O (stereo not given in full),0.815,-0.263 (inactive),-0.62 (inactive),-0.679 (inactive),-0.367,2.36 (inactive),-0.0636,0.407,0.51,-0.099,0.505,-0.424,-0.544,-0.145 (inactive),1.29,0.437,-0.0432,0.742,0.507,-0.584
CC(C)c1ccc(NN2C(C(O)c3cc(C(F)(F)F)cc(C(F)(F)F)c3)C=CC3C(=O)N(c4ccccc4)C(=O)C32)cc1 (stereo not given),0.353,0.89 (inactive),0.183 (inactive),3.38 (inactive),3.22,-2.08 (inactive),-0.0831,-0.722,0.245,-0.152,0.91,0.74,0.8,-0.753 (inactive),-0.329,0.543,-0.911,-0.486,-0.551,0.655
COc1ccc(C(O)C2C=CC3C(=O)N(C)C(=O)C3N2N2CCCCC2)c2ccccc12 (stereo not given),1.42,-0.079 (inactive),1.16 (inactive),0.631 (inactive),3.01,-1.22 (inactive),0.168,0.303,1.11,0.095,1.17,0.65,0.947,1.28 (inactive),0.956,1.29,0.344,1.24,-0.312,0.91
C=C(COC)/C(=C/C[C@H](OC(=O)c1ccncc1)c1ccc(OCCO)cc1)c1cnc2ccccc2c1,1.53,-0.922 (inactive),-1.39 (inactive),0.0294 (inactive),3.13,-0.124 (inactive),-0.0094,1.39,1.05,0.0176,1.24,0.159,-0.106,-1.02 (inactive),1.36,1.07,1.26,1.55,1.01,1.61
